{"source": "PubChem BioAssay AID734", "about": "(The Scripps Research Institute Molecular Screening Center, 2007)", "note": "The whole screen tested about 5,100 compounds, of which fewer than 10 were called active. Not all results are given here. Values without a mark were called inactive.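 Rule for the calls: active = inhibition above the mean inhibition over all tested compounds plus 3 SD (cut at about 75% in these data); inactive = the rest.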"}
{"biological_target": "Collagenase 3 (Homo sapiens) (UniProt P45452)", "assay": "human MMP13 inhibition, fluorescence-interfering compounds – biochemical, possible fluorescent artifacts, delta fluorescence, confirmation (AID 734);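 note: 0% = DMSO only wells and 100% = 8 µM reference MMP13 inhibitor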", "conditions": "MMP13 fTHP FRET cleavage, delta fluorescence 4 h; stronger effect = higher value;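 each compound tested at 4 µM nominal in triplicate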"}
{"smiles": "Cc1cc(C)c2c(n1)nn1c(N3CCN(c4ccccc4)CC3)cc(C)nc21", "inhibition": "-3.18%"}
{"smiles": "O=C(CCCOc1ccccc1)Nc1nccs1", "inhibition": "3.79%"}
{"smiles": "Cc1ccc(S(=O)(=O)Nc2ccccc2C(N)=O)cc1", "inhibition": "7.43%"}
{"smiles": "OCc1ccccc1OCCOc1ccc(Cl)c2cccnc12", "inhibition": "6.18%"}
{"smiles": "COc1cc2c(cc1OC)CN(C(=O)NS(=O)(=O)c1ccc(C)cc1)CC2", "inhibition": "6.18%"}
{"smiles": "Cc1nn(-c2ccccc2)c2sc(C(=O)OC3CCOC3=O)cc12", "note": "(configuration not stated)", "inhibition": "-15.6%"}
{"smiles": "CCCC(c1nnnn1C1CCCC1)N1CCN(C(=O)c2ccco2)CC1", "note": "(configuration not stated)", "inhibition": "6.95%"}
{"smiles": "O=C(Nc1nc(-c2cc3ccccc3oc2=O)cs1)c1ccco1", "inhibition": "3.89%"}
{"smiles": "Cc1cc(=O)oc2cc(OC(C)C(=O)Nc3nccs3)ccc12", "note": "(configuration not stated)", "inhibition": "3.57%"}
{"smiles": "COc1ccc(CN2CCCC2C(=O)Nc2ccc(OC)c(OC)c2)cc1OC", "note": "(configuration not stated)", "inhibition": "1.58%"}
{"smiles": "CCOC(=O)CSc1nc2cc3c(cc2cc1C#N)OCO3", "inhibition": "5.66%"}
{"smiles": "COc1cccc2sc(Nc3nnc(-c4cccs4)o3)nc12", "inhibition": "-71.9%"}
{"smiles": "CC(C)OCCCn1c(-c2ccco2)nc2nc3ccccc3nc21", "inhibition": "-87.8%"}
{"smiles": "COc1cccc(Cn2c(=S)[nH]c3ccc(N4CCOCC4)cc3c2=O)c1", "inhibition": "3.27%"}
{"smiles": "CCOC(=O)N1CCC(N2C(=O)c3ccccc3C2Nc2cc(C(=O)OC)cc(C(=O)OC)c2)CC1", "note": "(configuration not stated)", "inhibition": "3.52%"}
{"smiles": "N#Cc1nc(-c2cccs2)oc1N1CCOCC1", "inhibition": "-82.1%"}
{"smiles": "Cc1ccc2c(c1)-c1cc(C)nn1C(c1ccc3c(c1)OCO3)N2", "note": "(configuration not stated)", "inhibition": "6.53%"}
{"smiles": "CCN1CCc2c(sc3c2c(NCc2ccco2)nc2nnnn23)C1", "inhibition": "10.9%"}
{"smiles": "CCN(CC)C(=O)Sc1cccc2cccnc12", "inhibition": "7.36%"}
{"smiles": "COC(=O)c1cc2c(s1)CS(=O)C2", "note": "(configuration not stated)", "inhibition": "5.21%"}
{"smiles": "Cn1c(=O)c2c(nc(SCCN3CCOCC3)n2Cc2ccccc2Cl)n(C)c1=O", "inhibition": "4.43%"}
{"smiles": "COc1ccc(CCNc2oc(-c3ccc(OC)c(OC)c3)nc2C#N)cc1", "inhibition": "1.68%"}
{"smiles": "COC(=O)c1[nH]c2cccc(OC)c2c1NC(=O)CCN1CC(C)CC(C)C1", "note": "(configuration not stated)", "inhibition": "-1.84%"}
{"smiles": "COc1cc2cc(CN(CCN3CCCC3)C(=O)Nc3ccc(F)cc3)c(=O)[nH]c2cc1OC", "inhibition": "1.27%"}
{"smiles": "c1ccc2sc(Cc3nnc4n3CCCCC4)nc2c1", "inhibition": "4.74%"}
{"smiles": "CC1=CC2=NC(=O)CC(C)(C(=O)N(CC(=O)NC(C)(C)C)C3CCCC3)N2C=C1", "note": "(configuration not stated)", "inhibition": "2.69%"}
{"smiles": "CC(C)(C)c1cc(=O)n2c(C#N)c(C#N)nc2[nH]1", "inhibition": "4.14%"}
{"smiles": "CC(C)NCC(O)Cn1c2c(c3ccccc31)CCc1c-2cnn1-c1ccccc1", "note": "(configuration not stated)", "inhibition": "6.63%"}
{"smiles": "COc1ccc(C(=O)NCc2nnc(SC)n2C2CCCCC2)cc1", "inhibition": "-1.48%"}
{"smiles": "CC1CCCN(C/C(O)=C(\\C#N)c2nc3ccccc3[nH]2)C1", "note": "(configuration not stated)", "inhibition": "4.57%"}
{"smiles": "COc1ccc2[nH]c(=O)c(-c3noc(-c4ccccc4)n3)cc2c1", "inhibition": "3.55%"}
{"smiles": "O=c1[nH]c2cc3c(cc2cc1C(c1nnnn1C1CCCC1)N1CCSCC1)OCCO3", "note": "(configuration not stated)", "inhibition": "1.34%"}
{"smiles": "COc1ccc(-c2ccc(-c3noc(-c4ccccc4OC)n3)c(OC)n2)cc1", "inhibition": "13.8%"}
{"smiles": "COc1ccc(-c2cc(C(F)(F)F)nc(SCC(=O)Nc3cc(C)on3)n2)cc1OC", "inhibition": "11.1%"}
{"smiles": "CCCN(Cc1cc2cc(OC)ccc2[nH]c1=O)C(=O)c1ccncc1", "inhibition": "4.53%"}
{"smiles": "CCOC(=O)CSc1nc(-c2ccc3c(c2)OCO3)ccc1C#N", "inhibition": "86.3% (active)"}
{"smiles": "Fc1cccc2sc(Nc3nnc(-c4ccco4)o3)nc12", "inhibition": "0.58%"}
{"smiles": "Cc1ccc(S(=O)(=O)N2CCCC2C(=O)Oc2ccccc2)cc1", "note": "(configuration not stated)", "inhibition": "5.98%"}
{"smiles": "O=C(C1CCCN(S(=O)(=O)c2cnc[nH]2)C1)N1CCN(Cc2ccccc2)CC1", "note": "(configuration not stated)", "inhibition": "6.19%"}
{"smiles": "COc1ccc(-c2cc(C(F)(F)F)nc(SCC(=O)NCc3ccco3)n2)cc1OC", "inhibition": "8.84%"}
{"smiles": "COc1ccc(C(=O)/C=C/Nc2cccc(C)n2)cc1OC", "inhibition": "5.27%"}
{"smiles": "CCOC(=O)c1[nH]c2ccc(OCC)cc2c1NC(=O)CN1CCN(c2ccccc2)CC1", "inhibition": "1.46%"}
{"smiles": "NC(=O)C1CCCN(S(=O)(=O)c2ccc(Br)cc2)C1", "note": "(configuration not stated)", "inhibition": "4.17%"}
{"smiles": "Cc1ccc(-c2cc(C(=O)N3CCOCC3)c3ccccc3n2)cc1", "inhibition": "7.4%"}
{"smiles": "CN1CC=C2C(C#N)=C(N)C(C#N)(C#N)C(CCc3ccccc3)C2C1", "note": "(configuration not stated)", "inhibition": "5.88%"}
{"smiles": "CCN(CC)CCCN(Cc1cc2cc3c(cc2[nH]c1=O)OCO3)C(=O)Nc1ccccc1OC", "inhibition": "9.73%"}
{"smiles": "CCOC(=O)CSc1nc(-c2ccncc2)ccc1C#N", "inhibition": "6%"}
{"smiles": "O=S(=O)(NC1c2cccc3cccc(c23)C1N1CCNCC1)c1ccccc1", "note": "(configuration not stated)", "inhibition": "8.95%"}
{"smiles": "CCn1c(=O)c2cc(C(=O)N3CCOCC3)sc2c2ccccc21", "inhibition": "-2.27%"}
{"smiles": "Cc1ccc2nc(-c3ccc(SCC(=O)O)nc3)[nH]c2c1", "inhibition": "-13.3%"}
{"smiles": "CCOC(=O)c1cnc2cc(Cl)c(OC)cc2c1NCC1CCCO1", "note": "(configuration not stated)", "inhibition": "3.77%"}
{"smiles": "CC1=C(C(=O)N2CCOCC2)C(c2ccccc2F)C2=C(CC(C)(C)CC2=O)N1", "note": "(configuration not stated)", "inhibition": "-1.62%"}
{"smiles": "COc1ccc(-c2ccc(-c3noc(-c4ccccc4)n3)c(OC)n2)cc1", "inhibition": "5.4%"}
{"smiles": "COC(=O)c1[nH]c2ccc(C)cc2c1NC(=O)CN1CCN(Cc2ccccc2)CC1", "inhibition": "5.26%"}
{"smiles": "CCCC(=O)N1CCN(c2nc(CC(C)C)c3c(c2C#N)CCC3)CC1", "inhibition": "0.13%"}
{"smiles": "Cc1cccc2cc(C#N)c(NCCNS(=O)(=O)c3ccc4c(c3)OCCO4)nc12", "inhibition": "3.35%"}
{"smiles": "O=c1[nH]c(=O)n(Cc2ccccc2)c2nc(-c3ccco3)cc(C(F)(F)F)c12", "inhibition": "-103%"}
{"smiles": "CCOC(=O)Cc1c(C)nc2c(-c3ccc(Cl)cc3)c[nH]n2c1=O", "inhibition": "17.8%"}
{"smiles": "CC(Oc1ccc2oc(-c3ccccc3)c(C(=O)O)c2c1)C(=O)O", "note": "(configuration not stated)", "inhibition": "-5.25%"}
{"smiles": "COc1cccc(=O)c2c(C)oc(C)c12", "inhibition": "6.64%"}
{"smiles": "Cc1cccn2c(=O)c(C=Nc3ccc(Cl)cc3)c(NCCO)nc12", "inhibition": "-0.72%"}
{"smiles": "Cc1cc(N2CCC(C)CC2)nc2ccc(N3C(=O)CCC3=O)cc12", "inhibition": "4.49%"}
